# pAkt inh: Akt phosphorylation inhibition; Neuro2A IGF-stimulated pAkt S473 HTRF, 20 min; hits give low values; activity change, % for hits at 50 µM; actives 0.32% (n = 360,000); in the data active means activity change below about -80%; inconclusive means mostly about -51% to -80%; further: on the % scale 0 is the no-effect control and ±100 the full control effect
#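 Single-point screen (50 µM final compound) in Neuro2A cells stimulated 20 min with 6 nM IGF at 37 deg C. After lysis, Ser473-phosphorylated Akt read by HTRF (ex 330 nm, em 615/665 nm) as the 665/615 ratio.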
# gsp antag: antagonizes gsp, the McCune-Albright syndrome mutation. AID 624288. actives 0.4% (n = 340,000). gsp-mutant cells, cAMP HTRF, 30 min. Potency, µM (titrated, usually from 76.9 µM), for inactives: at the highest dose activity change, negative = inhibition, hits mostly inhibitors; calls by dose curve; cell line not stated here;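 further: intracellular cAMP measured with PDE inhibitor Ro 20-1724 present during compound exposure; potency means the concentration at half of the fitted maximal effect; on the % scale 0 is the no-effect control and ±100 the full control effect; nearly all actives have a fitted effect of over 65% in size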
#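 Cells, 2000/well, grown 16–24 h in DMEM 10% FBS with 0.5 mg/ml G418, then compounds plus […] (300 uM addition stock), 30 min at 37C. cAMP read by HTRF (cAMP-d2 and anti-cAMP antibody-K in lysis buffer) after 30 min RT.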
# RXFP1 antagonist: RXFP1 (human) relaxin receptor antagonism. Q9HBX9. HEK293-RXFP1, relaxin-stimulated cAMP HTRF, 30 min; hits give low values. activity change, negative = inhibition, % at 57.5 µM. actives 0.59% (n = 350,000);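 active means activity change of -60% or lower, but not beyond a set lower limit; inconclusive means change between -60% and -40%, or beyond the set limit; inactive means change above -40%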; further: on the % scale 0 is the no-effect control and ±100 the full control effect
# Target sequence (Q9HBX9 whole entry, looked up): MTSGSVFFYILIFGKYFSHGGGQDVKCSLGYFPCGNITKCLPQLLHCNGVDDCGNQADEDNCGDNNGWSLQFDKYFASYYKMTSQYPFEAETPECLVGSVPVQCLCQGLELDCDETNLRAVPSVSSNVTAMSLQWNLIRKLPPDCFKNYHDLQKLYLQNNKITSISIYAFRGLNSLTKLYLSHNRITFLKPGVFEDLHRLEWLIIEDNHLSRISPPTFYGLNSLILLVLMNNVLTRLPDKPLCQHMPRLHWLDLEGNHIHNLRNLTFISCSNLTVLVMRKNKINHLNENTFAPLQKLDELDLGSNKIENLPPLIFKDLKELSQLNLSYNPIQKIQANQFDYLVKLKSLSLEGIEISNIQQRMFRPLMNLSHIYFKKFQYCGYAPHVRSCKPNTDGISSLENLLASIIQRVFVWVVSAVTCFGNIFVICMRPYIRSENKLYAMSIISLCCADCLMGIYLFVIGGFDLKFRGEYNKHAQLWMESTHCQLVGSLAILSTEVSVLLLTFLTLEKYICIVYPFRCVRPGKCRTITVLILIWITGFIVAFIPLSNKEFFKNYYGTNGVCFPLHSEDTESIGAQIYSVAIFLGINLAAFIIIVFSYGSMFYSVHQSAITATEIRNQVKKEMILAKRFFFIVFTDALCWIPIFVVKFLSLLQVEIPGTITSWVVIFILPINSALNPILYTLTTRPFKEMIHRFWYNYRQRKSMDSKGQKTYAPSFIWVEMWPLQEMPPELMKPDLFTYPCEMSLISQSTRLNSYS
# gsp ag: gsp mutant agonism | gsp mutant cells, cAMP HTRF, 30 min | Potency, µM (doses to about 76.9 µM), inactives show at the highest dose activation (cAMP increase), usual class: activators | actives 0.13% (n = 340,000) | AID 624287; active means well fitted activation curve with a large enough effect; inconclusive means small, poorly fitted or top-dose-only effect, or another doubt; inactive means no such curve, though single readings can be large or run the other way; cell line not stated here;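 further: phosphodiesterase inhibitor Ro 20-1724 added with compounds to block cAMP breakdown; potency means the concentration at half of the fitted maximal effect; nearly all actives have a fitted effect of over 60% in size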
#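 Cells stably selected in G418 were plated at 2000/well, grown 16-24 hr, then given compounds in DMSO with the PDE inhibitor […] (300 uM solution added) for 30 min at 37C; cAMP was read by HTRF.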
# RXFP1 agonist: RXFP1 (human) receptor agonism; Q9HBX9; actives 0.3% (n = 370,000); HEK293T-RXFP1 cAMP TR-FRET, 30 min; response scale: percent of porcine relaxin response, buffer zero; Potency, µM (series often up to 57.5 µM), inactives show at the highest dose activation, most hits filed as activators; active means well fitted activation curve with a large enough effect; inconclusive means small, poorly fitted or top-dose-only effect; further: potency means the concentration at half of the fitted maximal effect; on the % scale 0 is the no-effect control and ±100 the full control effect; nearly all actives have a fitted effect of over 60% in size
#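 HEK293T cells stably expressing RXFP1 were pretreated with the PDE4 inhibitor Ro 20174, exposed to compounds for 30 min at 37C, lysed, and cAMP was read by TR-FRET. Data normalized to buffer (basal) and 29 nM porcine relaxin (100%).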
# An asterisk follows results filed as active; i = inactive; ? = inconclusive; nt = not tested or not shown; ! = a repeat was not active; [ ] = another dose, or the depositor's remark. Most compounds without a hit are left out; they make up all but 1.2% or so of the library.
SMILES,pAkt inh,gsp antag,RXFP1 antagonist,gsp ag,RXFP1 agonist
CC(C)N1C(=O)/C(=C/C=C/c2ccco2)C(=O)N(Cc2ccco2)C1=O,i,?,-76.6*,-13.8%,0.4%
S=C1CN=C(c2ccccc2)c2cc(Cl)ccc2N1,i,-11.2%,-111.1*,9.2%,-0.3%
Oc1ccc(-[n+]2c(-c3ccccc3)cc(-c3ccccc3)cc2-c2ccccc2)cc1,i,50.1µM*,nt,nt,0.1%
CCc1ccc(NC(=O)c2cnc3sc(N4CCCC4)nn3c2=O)cc1,nt,nt,7.8,nt,?
FC(F)(F)c1ccccc1CNCCc1c[nH]c2ccccc12,i,1.7%,-101.0*,-5.7%,-0.3%
C[C@H](N)C(=O)c1ccccc1,nt,nt,14.2,nt,nt
O=c1[nH]c(=S)[nH]c(O)c1N=Nc1ccc(SC(F)F)cc1,i,-11.9%,-70.7*,15.5%[15.4 µM],12.5%
CCOC(=O)c1c(NC(=O)c2c(N)n(CCCOC)c3nc4ccccc4nc23)sc2c1CCCC2,i,1.7%,-11.2,6.6%,2.3%
OC(COCc1ccc(Cl)cc1)CN1CC=C(c2ccccc2)CC1 (stereo not drawn),i,-0.6%,-61.1*!,9.4%,0.9%
CCOc1ccc(-c2cc(C)[n+](CCO)c(-c3ccc(OCC)cc3)c2)cc1,i,6.2%,-5.8,16.8%,25.6%
c1ccc(N2CCNCC2)cc1,nt,nt,17.3,nt,nt
CCOC(=O)c1c(NC(NC(=O)CF)C(Cl)(Cl)Cl)sc2c1CCCC2 (stereo not drawn),i,-19.0%,-61.0*,-2.0%[15.4 µM],0.5%
CCN1C(=O)C(=C2C=C(C)N(Cc3ccco3)C(C)=C2)C(=O)N(CC)C1=S,i,21.1%,18.7,?,28.2µM*
Cc1ccc(/C=C2/C(=O)NC(=O)N(CCc3ccc(F)cc3)C2=O)o1,i,2.8%,-73.1*,1.6%,4.0%
Cc1cc(C)n(-c2ccc(NN=C(C#N)C#N)cc2)n1,i,?,-14.2,-0.9%,-0.6%
CN1CCc2nc3ccc(F)cc3c(C(N)=O)c2C1,-99.4%*,-2.6%[15.4 µM],-5.1,26.7%,0.3%
CN(C)c1ccc(/C=C2/C(=O)NC(=O)N(Cc3ccco3)C2=O)cc1,i,-33.8%,5.5,-16.7%,-2.4%
CC(C)(C)NC[C@H](O)c1ccc(O)cc1Cl,nt,nt,2.0,nt,nt
CC[n+]1c(-c2ccccc2)c2cc(N)ccc2c2ccc(N)cc21,i,?,-85.0*!,24.9%,nt
COc1ccc(-[n+]2c(-c3ccccc3)cc(-c3ccccc3)cc2-c2ccccc2)cc1,i,-20.5%,nt,nt,0.7%
Nc1c2c(nc3ccccc13)CCN(Cc1ccccc1)C2,i,-11.2%,-3.2,20.5%,0.2%
Cc1cccc(OCCn2cccc2/C=C2/C(=O)NC(=O)N(Cc3ccco3)C2=O)c1,i,?,-68.2*,16.9%,0.9%
C=CCC1=C(C)C(OC(=O)C2C(C=C(C)C)C2(C)C)CC1=O (stereo not drawn),nt,nt,-70.2*,nt,nt
CCN(CC)C(=O)[C@@H]1C=C2c3cccc4[nH]cc(c34)C[C@H]2N(C)C1,nt,nt,8.3,nt,nt
CCOC(C(=O)OCCN(C)C)(c1ccccc1)c1ccccc1,nt,nt,-6.2,nt,nt
CCN1/C(=C\C=C\C2=[N+](CC)c3ccccc3C2(C)C)C(C)(C)c2ccccc21,i,-8.0%,-72.6*,31.1%[15.4 µM],5.0%
CC[N+](CC)(CC)CC,i,35.5µM*,7.9,nt,1.0%
COc1cc(OC)c(OC)cc1/C=C1\C(=O)NC(=O)N(Cc2ccccc2)C1=O,i,3.0%,-9.2,-1.4%[15.4 µM],1.2%
CC(=O)NC1CCSC1=O (stereo not drawn),nt,nt,-1.7,nt,nt

# Assay outcomes: PubChem, National Center for Advancing Translational Sciences (NCATS)
